Structures are written as SMILES. Where “and” joins values, the source holds several entries; their conditions need not be identical. Equal entries are not always repeated. Among all 3,300 compounds or so, about 280 (8.5%) were called active. This is one part of a sample in which actives are shown more often than they occur. Unmarked numbers belong to inactive results.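 How the source made its calls: active means mean growth inhibition over the two runs of 50% or more; inactive means mean growth inhibition under 50%.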

The assay can be described thus: A549 NSCLC cell proliferation inhibitors – ATP luminescence, human non-small cell lung line, primary screen (AID 371).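 Further: compound exposure lasted 72 h before the ATP read; 0% = untreated cell signal and 100% = no luminescence left.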 The settings on record: at 10 µM, stronger effect = higher value.
Turning to `CCOC(=O)c1[nH]c2ccc(Br)cc2c1NC(=O)CCN1CCC(C(=O)OCC)CC1`, the growth inhibition is 41.5%.
With `CCNc1nc(NC(C)C)nc(N(C#N)C(C)C(=O)N(C)C)n1` (centres undefined) the figure was 2.18%.
With `CC(C)Cc1nc(N2CCN(C(=O)c3ccco3)CC2)c(C#N)c2c1CCC2` the figure was 57.2% (active); with `CCOC(=O)c1ccc(N=CC2=C(O)CC(c3ccco3)CC2=O)cc1` (centres undefined), 8.87%.
With `CS(=O)(=O)c1ccc2nc(NC(NC(=O)c3ccco3)(C(F)(F)F)C(F)(F)F)sc2c1` the figure was 29.9%; with `Cn1c(=O)n(CCC(=O)O)c2ccccc21`, 1.48%; with `COC(=O)c1[nH]c2cc(OC)ccc2c1NC(=O)CCN1CCCC(C)(C)C1`, -5.32%.
On to `CCN(CC)CC(=O)Nc1c(C)cccc1C`, for which the growth inhibition is -1.4% and -6.03%.
With `Cc1ccc(-n2ncc3c(N4CCN(c5ccccc5)CC4)ncnc32)c(C)c1` the figure was 32.8%; with `CC1(C)Cc2c(C#N)c(NCC3CCCO3)nc(-c3ccco3)c2CO1` (centres undefined), 11%.
As to `CCOC(=O)C1=Nc2ccccc2C1=[N+]=[N-]`, the growth inhibition was 61.3% (active).
With `Cc1ccc(-n2ncc3c(NCc4ccc5c(c4)OCO5)ncnc32)c(C)c1` the figure was 52.8% (active); with `O=C(Nc1ccccn1)NC(C(F)(F)F)C(F)(F)F`, 0.87%.
In the case of `CN1CCN(c2nc3c(c(=O)n(C)c(=O)n3C)n2Cc2cccc3ccccc23)CC1`, the growth inhibition is -7.28%.
With `Cc1nn(-c2ccccc2)c2c1C(c1ccc(F)cc1F)C(C#N)=C(N)O2` (centres undefined) the figure was 17%.
With `CN1CCCN(C(c2ccccc2)c2ccc(Cl)cc2)CC1` (centres undefined) the figure was 78.7% (active); with `CN(C)CCCN1c2ccccc2Sc2ccccc21`, 29.4%.
With `COc1cc(-c2nn3c(C4CCCCC4)nnc3s2)cc(OC)c1OC` the figure was 18.1%; with `Cc1cc(C)n(CC2CC(=O)N(c3ccc(C)c(Cl)c3)C2=O)n1` (centres undefined), 0.93%; with `CCCCC(=O)C1CCN(Cc2ccccc2)CC1`, -7.27%.
As for `Cn1c(OCc2cccnc2)nc2c1c(=O)n(Cc1ccc(Cl)cc1)c(=O)n2C`, the growth inhibition is 35.5%.
With `CCOc1cccc(-c2nnc3sc(-c4ccc(C)cc4)nn23)c1` the figure was 48.3%; with `COc1ccc(C(=O)Nc2nc(N)n(-c3ccccc3)n2)cc1OC`, 1.17%; with `COc1ccc2c(C)nc(Nc3nc(C)cc(C)n3)nc2c1`, 2.87%.
With `CSc1nc(NC(C)=O)nc(C)c1Cl` the figure was 3.88%; with `Cc1cc(O)c(C(C)C)cc1N=C1CSC(=O)N1`, 7.06%.
With `CN1CCN(C2=Nc3ccccc3Oc3ccc(Cl)cc32)CC1` the figure was 18.5%; with `Cc1cccc(OCCN2CSC(=S)N(C)C2)c1`, 51.6% (active).
Regarding `CC(C)c1nc(NCCN2CCOCC2)c(C#N)c2c1COC(C)(C)C2`, the growth inhibition is 20.7%.
With `C=CCOC(=O)C1=C(C)NC(SCC(=O)Nc2ccc(C)c(Cl)c2)=C(C#N)C1c1ccco1` (centres undefined) the figure was 84.2% (active); with `CC(NC(=O)Nc1nnc(C(F)(F)F)s1)(C(F)(F)F)C(F)(F)F`, 11.8%; with `COc1cccc(-c2nc(N3CCC(C)CC3)c3ccccc3n2)c1O`, 53.7% (active).
With `CC1CCc2cc(F)cc3c(O)c(C(=O)NCc4ccco4)c(=O)n1c23` (centres undefined) the figure was 46.7%.
Consider `CC(=O)O[C@H]1C(=O)[C@]2(C)[C@H]([C@H](OC(=O)c3ccccc3)[C@]3(O)C[C@H](OC(=O)[C@H](O)[C@@H](NC(=O)c4ccccc4)c4ccccc4)C(C)=C1C3(C)C)[C@]1(OC(C)=O)CO[C@@H]1C[C@@H]2O`, for which the growth inhibition was 65.8% (active).
Turning to `CC(C)NCC(O)COc1ccc(CC(N)=O)cc1` (centres undefined), the growth inhibition was -2.65%.
On to `CCC(CC)n1[nH]c(=O)cc1N`, for which the growth inhibition is 1.19%.
With `CCSC1=C(C#N)C(c2cccs2)C(C(=O)OC)=C(C)N1` (centres undefined) the figure was 30.4%; with `CCC1CCCCN1c1nc(-c2cccc(OC)c2O)nc2ccccc12` (centres undefined), 45%; with `O=c1[nH]cnc2c1cnn2Cc1ccccc1`, -3.92%.
With `COC(=O)c1ccc(=O)n(Cc2ccc3c(c2)OCO3)c1` the figure was 8.75%.
With `Cc1cc(SCCC(=O)O)nc2ccccc12` the figure was -1.53%; with `COc1ccccc1N(Cc1cc2cccc(C)c2[nH]c1=O)C(=O)C(C)C`, 12.1%; with `O=C(NCCCN1CCOCC1)C1(c2ccccc2)CCOCC1`, 2.07%.
Turning to `Cc1ccc(C(C)C)c(OCCNc2nc3c(c(=O)n(C)c(=O)n3C)n2C)c1`, the growth inhibition is 20.2%.
With `CCOc1ccc(Cc2nc(N)nc(N)n2)cc1` the figure was 2.96%; with `COc1ccc(C2C(C#N)=C(SC)NC3=C2C(=O)CC(C)(C)C3)cc1` (centres undefined), 11.2%; with `COc1cccc(C2=CC(c3ccccc3)n3nnnc3N2)c1` (centres undefined), 72.7% (active).
With `CN1CCN(Cc2c(O)ccc3c(-c4ccccc4)cc(=O)oc23)CC1` the figure was 8.11%.
With `CCOC(=O)CC1=C(C(=O)OCC)C(c2ccc(OC)c(OC)c2)C(C#N)=C(N)O1` (centres undefined) the figure was -2.02%; with `COC(=O)/C(=C1/Oc2cc(C)oc(=O)c2S1)C(F)(F)F`, 76.1% (active); with `Cc1ccc(S(=O)(=O)N(CC(O)CN(C)C)c2ccccc2)cc1` (centres undefined), 5.21%.
Regarding `COc1cccc(C2=CC(c3ccccc3)n3ncnc3N2)c1` (centres undefined), the growth inhibition was 11.9%.
With `O=C(N(c1ccccc1)c1ccccc1)n1ccnc1` the figure was 7.93%; with `c1ccc(N2CCN(c3nc(NCc4ccco4)c4ccccc4n3)CC2)cc1`, 90.4% (active); with `CC1CN(C2CCN(S(=O)(=O)c3ccc4ccccc4c3)CC2)CC(C)O1` (centres undefined), 8.58%.
With `CC(C)(C)n1cnc2cc(NS(=O)(=O)c3ccc(Br)cc3)ccc21`, the growth inhibition was 61.4% (active).
With `CCCCCC(=O)N1CC2(CC)CN(C(=O)CCCCC)CC(CC)(C1)C2=O` the figure was 14.3%.
With `COc1nnnc2c1sc1nc(N3CCOCC3)c3c(c12)CC(C)(C)OC3` the figure was -0.53%; with `N#Cc1c(N)n(CCOC(=O)c2cccc(Br)c2)c2nc3ccccc3nc12`, 3.2%.
For `CCC(=O)Nc1nc(C)c(Oc2ccccc2)c(=O)[nH]1`, the growth inhibition is 1.39%.
With `O=C(O)c1cnn2c(C(F)(F)F)cc(-c3ccco3)nc12` the figure was -1.5%.
With `Cc1c(NC(=O)C(CC(=O)O)NCc2ccco2)c(=O)n(-c2ccccc2)n1C` (centres undefined) the figure was 5.55%; with `CC1(C)NC(=O)N(CC(O)Cn2nnc3ccccc32)C1=O` (centres undefined), 8.44%; with `Cn1c(Cn2cnc(Cl)c2Cl)nc2ccccc21`, -4.26%.
With `Fc1ccccc1-c1nc(NCCCN2CCOCC2)c2ccccc2n1` the figure was 4.04%.
Regarding `COc1ccc(Cn2ccnc2)cc1Br`, the growth inhibition was 7.92%.
With `Cc1nnc2n(-c3ccccc3)c(=O)c3c4c(sc3n12)CC(C)CC4` (centres undefined) the figure was 12.7%; with `Cc1ccc2[nH]c3c(c2c1)CN(C(=O)CN1CC(C)OC(C)C1)CC3` (centres undefined), 3.04%; with `Cc1ccc(CNC(=O)c2cc3c(=O)n4ccccc4nc3n(CC3CCCO3)c2=N)cc1` (centres undefined), 44.3%.
With `COc1ccccc1-n1c(=O)c2c3c(sc2n2c(SC)nnc12)CCC3` the figure was 6.85%; with `CCOC(=O)c1[nH]c2cc3c(cc2c1NC(=O)CN1CCc2ccccc2C1)OCO3`, 12.5%.
`O=c1c(C=NCCCn2ccnc2)c(-c2ccccc2)[nH]n1-c1nc2ccccc2s1`: the growth inhibition is 17%.
With `CCCC(C)n1[nH]c(=O)cc1N` (centres undefined) the figure was -3.66%; with `OCCOCCN1CCN(C(c2ccccc2)c2ccc(Cl)cc2)CC1` (centres undefined), 1.66%; with `O=C(Nc1ccccc1C(=O)NCCCn1ccnc1)c1ccccc1`, -0.68%.
Turning to `CCCOC(=O)CSC1=C(C#N)C(c2ccc3c(c2)OCO3)CC(=O)N1` (centres undefined), the growth inhibition is 50.4% (active).
As for `COc1ccc2[nH]c(C)c(C(=O)CN3CCOCC3)c2c1`, the growth inhibition was -6.74%.
With `CC(=O)N=C(N)Sc1nc2ccccc2[nH]1` the figure was 6.73%; with `c1cncc(-c2nnc3sc(C4CCCCC4)nn23)c1`, 25.4%; with `Cc1nc2sccn2c(=O)c1CCN1CCC(=C(c2ccccc2)c2ccc(F)cc2)CC1`, 88.3% (active).
`Cc1ccc(C(=O)NCC(C)(C)O)cc1`: the growth inhibition was 4.92%.
Consider `COc1ccc(CNc2oc(COc3ccc(Cl)cc3)nc2C#N)cc1`, for which the growth inhibition is 74.1% (active).
With `Cc1ccc(Cn2ncc3c(N4CCOCC4)ncnc32)cc1` the figure was 19.4%; with `O=C(c1cccc(Cl)c1)N1CCN(C(=O)c2ccccc2F)CC1`, 0.26%.
With `COc1ccc(CCn2c(=N)c(C#N)cc3c(=O)n4ccccc4nc32)cc1` the figure was 11.5%; with `Cc1nc2c(=O)n(C)c(=O)[nH]c2n1Cc1ccccc1`, 8.92%.
With `COc1cccc(-c2nnc3sc(-c4ccco4)nn23)c1` the figure was 11.9%; with `CCC(C)Nc1nc(-c2cccc(OC)c2O)nc2ccccc12` (centres undefined), 71.5% (active); with `COc1ccc(CN(C#N)c2nc(SC)nc(N(C)C)n2)cc1`, 32.9%.
As for `COC(=O)c1ccc(Cn2c(O)c(N=O)c3ccccc32)o1`, the growth inhibition is 8.55%.
With `CCOc1ccc(C2=Nn3c(nnc3-c3ccccn3)SC2)cc1` the figure was 42.3%; with `O=c1c(-c2ccc3c(c2)OCCO3)c(C(F)(F)F)oc2cc(O)cc(O)c12`, 71.1% (active); with `CSc1nc(N)nc(SCC(=O)C23CC4CC(CC(C4)C2)C3)c1C#N`, 74.9% (active).
With `Cc1c(CCC#N)c(N2CCN(C3CCCCC3)CC2)n2c(nc3ccccc32)c1C#N` the figure was 89.1% (active); with `O=CNC(=O)c1ccccc1C(=O)O`, -1.48%; with `CC1C[C@@]2(NC(=O)NC2=O)C(C)CN1C` (some centres undefined), 2.94%.
Turning to `Cn1c(=O)n(C)c2cc(C(=O)c3ccccc3)ccc21`, the growth inhibition was 5.5%.
In the case of `CC(C)N1CCc2c(sc(N)c2C#N)C1`, the growth inhibition is 17.2%.
For `CCc1cccc(C)c1N(C(=O)Cn1c(=O)[nH]c2ccccc21)C(C)COC` (centres undefined), the growth inhibition was 17.6%.

Values taken from PubChem BioAssay AID371 (SRMLSC, 2006).
